Results: article PMC5540273 (PLoS ONE, 2017)

The compounds below were run on BTK. Settings: concentration: 1 μM, replicates: in singlicate; n = 1.
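Also: KINOMEscan kinase panel screen.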

| Structure (SMILES) | %Inh |
| --- | --- |
| Cc1c2ccc(N(C)c3ccnc(Nc4cccc(S(N)(=O)=O)c4)n3)cc2nn1Cc1ccccc1.Cl.Cl [GW787226] | 0% |
| Fc1ccc(-c2ncn(CCCN3CCOCC3)c2-c2cccnc2)cc1 [SB-211743] | 0% |
| COc1ccc(Nc2ncc(C#N)c(Nc3ccccc3C(N)=O)n2)cc1N1CCN(C)CC1.Cl [GSK1558669] | 97.2% |
| O=c1cc(N2CCOCC2)nc2n(Cc3cccc4ccccc34)ccn12 [GSK2333389] | 0% |
| CCc1nc(-c2cccc(C)c2)c(-c2ccnc(NCc3ccccc3)c2)s1 | 0% |
| O=C(NCCNc1ccnc(Nc2ccc(F)cc2)n1)c1cc2ccccc2s1 [GSK1379874] | 0% |
| O=C(NCCNc1ccnc(Nc2ccc(F)cc2)n1)Nc1ccccc1F [GSK1379880] | 0% |
| CN(C(=O)c1ccc(-c2cc(-c3c[nH]nc3-c3ccccn3)ccn2)cc1)C1CCOCC1 [GW810083] | 16% |
| O=C(Nc1n[nH]c2cc(-c3cccc(F)c3)ccc12)C1CC1 [SB-735464] | 0% |
| Cc1nnc(-c2ccc(C)c(-c3ccc(C(=O)Nc4ccc(NS(C)(=O)=O)cc4)cc3)c2)o1 [GW702865] | 40% |
| COc1ccc(S(=O)(=O)NC2CCN(c3cc(C)nc(Nc4cccc(C#N)c4)n3)CC2)cc1.O=C(O)C(F)(F)F [GSK1653539] | 0% |
| O=C(NOCC1CC1)c1ccc(F)c(F)c1Nc1ccc(I)cc1Cl | 0% |
| COc1cc2c(cc1OC[C@@H](O)CO)ncc1c3ccc(C#N)cc3[nH]c21 | 0% |
